TSHR ag: qHTS Assay for Agonists of the Thyroid Stimulating Hormone Receptor | Thyrotropin receptor (Homo sapiens), P16473 | HEK293-CNG-TSHR cells (CNG channel as cAMP sensor), membrane potential dye, cAMP | Potency, µM (titrated, usually from 57.1 µM), without a hit: at the highest dose activation, most hits filed as activators | 0.48% of 73,000 active | AID 926, 2007; active = well fitted activation curve with a large enough effect in the main read-out, with a control signal flat, not every such curve was filed as active; inconclusive = small, poorly fitted or top-dose-only effect, or a change in a side signal; inactive = no such curve, though single readings can be large or run the other way; % of control where 0% means no effect;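 note: the control signal comes from parental cells without the receptor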
Target sequence (P16473 whole entry, looked up): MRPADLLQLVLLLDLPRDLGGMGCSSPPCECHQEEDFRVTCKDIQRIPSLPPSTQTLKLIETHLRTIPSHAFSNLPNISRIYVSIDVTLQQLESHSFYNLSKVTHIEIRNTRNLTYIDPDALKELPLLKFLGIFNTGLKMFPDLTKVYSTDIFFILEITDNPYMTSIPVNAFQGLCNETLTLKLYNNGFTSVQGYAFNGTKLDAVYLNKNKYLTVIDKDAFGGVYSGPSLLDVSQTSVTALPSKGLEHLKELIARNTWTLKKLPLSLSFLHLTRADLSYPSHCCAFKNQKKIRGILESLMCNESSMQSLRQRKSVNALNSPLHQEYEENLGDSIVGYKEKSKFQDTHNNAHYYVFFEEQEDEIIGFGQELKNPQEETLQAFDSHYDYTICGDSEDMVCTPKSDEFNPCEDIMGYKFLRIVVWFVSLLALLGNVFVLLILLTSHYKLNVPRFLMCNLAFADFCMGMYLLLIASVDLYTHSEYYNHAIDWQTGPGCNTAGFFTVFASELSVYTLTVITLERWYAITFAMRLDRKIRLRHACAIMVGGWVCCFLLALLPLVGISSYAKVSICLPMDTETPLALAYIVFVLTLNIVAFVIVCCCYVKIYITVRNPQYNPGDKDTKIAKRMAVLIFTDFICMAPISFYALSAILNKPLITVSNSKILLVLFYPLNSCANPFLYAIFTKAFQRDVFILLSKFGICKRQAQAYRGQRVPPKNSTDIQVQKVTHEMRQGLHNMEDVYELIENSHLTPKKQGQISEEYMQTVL
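HEK 293 cells stably expressing TSHR and a modified CNG channel, with CNG-only parental cells as counterscreen, were preloaded 60 min at room temperature with membrane potential dye containing 100 uM RO 20-1724. Compound exposure was 30 min, and depolarization was read as fluorescence at 590 nm.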
PK Bst: Pyruvate Kinase; purified pyruvate kinase, luminescence ATP production; ribose 5-phosphate activator present at AC10; AID 361, 2006; Potency, µM; 1.2% of 51,000 active; in the data active = potency below about 11 µM; inconclusive = mostly about 12 µM to 25 µM;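 the screen sought inhibitors and activators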;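 note: scaled between full activation by ribose 5 phosphate and full inhibition by luteolin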
Luciferase inh: qHTS Assay for Inhibitors of Firefly Luciferase | Luciferin 4-monooxygenase (Photinus pyralis), P08659 | purified firefly luciferase, luminescence, 8 min | Potency, µM (top dose mostly 57.1 µM), for inactives: at the top dose activity change, negative = inhibition, hits mostly inhibitors | 2.2% of 72,000 active; note: % is set by controls: 0 for no effect and ±100 for the full control effect; nearly all actives have a fitted effect of over 40% in size
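Here, luciferase activity is measured as luminescence following an 8 min room-temperature reaction at 10 uM ATP, pH 7.2. Every library sample is titrated.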
HEK293 cAMP ctrl: qHTS Assay for Agonists of the Thyroid Stimulating Hormone Receptor: Activators of Intracellular cAMP Concentrations in Parental HEK 293 | 2.5% of 73,000 active | Potency, µM (series often up to 57.1 µM), for the others: at the highest dose activation, hits mostly activators | parental HEK293 CNG cAMP sensor, membrane potential fluorescence; note: % of control where 0% means no effect; nearly all actives have a fitted effect of over 55% in size
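Counterscreen for endogenous-receptor signalling: CNG-channel HEK 293 cells report cAMP rise by membrane depolarization. After 60 min dye equilibration with 100 uM RO 20-1724, compounds incubated 30 min before bottom-read fluorescence at 590 nm.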
An asterisk follows results filed as active; i = inactive; ? = inconclusive; . = no result given; [ ] = remark or other dose. Compounds with a hit are over-represented: about 5.2% of the library has one in this group of screens. Unless noted, calls come from the whole dose curve; as a rule, active = well fitted curve in the direction sought with a large enough effect; inconclusive = small, poorly fitted or top-dose-only effect, or another doubt; inactive = no such curve, though single readings can be large; an effect the other way counts as inactive or inconclusive. Potency is the fitted concentration of half-maximal effect.

SMILES | TSHR ag | PK Bst | Luciferase inh | HEK293 cAMP ctrl
COc1cccc(-c2cc(NCc3cnc(C)cn3)ncn2)c1 | 3.0% | . | -3.7%[2.29 µM] | 9.0%
Cc1ccc(N2CCCn3c2nc2c3c(=O)n(CCN3CCOCC3)c(=O)n2C)cc1 | -12.1% | >57 | 1.1% | -7.4%
Cc1ccc(OCCCCn2ccnc2)c(Cl)c1 | 17.2% | . | -23.3% | 11.8%
NNc1nncc2ccccc12 | -6.6%[25.6 µM] | . | 3.98µM* | 40.0%[25.6 µM]
COC(=O)[C@@]1(Cc2ccc(OC)cc2)[C@H]2c3cc(C(=O)N4CCCC4)n(CCc4ccc(OC)c(Br)c4)c3C[C@H]2CN1C(=O)c1ccccc1 | ? | . | . | 5.01µM*
CCOc1ccc(-c2nnc(NC(=O)c3ccc(OCC(C)C)c(OC)c3)o2)cc1 | ? | >11.4 | -15.1% | 25.1µM*
Cc1cc(=O)n2[nH]c(-c3ccccc3Cl)cc2n1 | 5.7% | . | 15.8µM* | -6.9%
Clc1ccc(C(c2nnnn2C2CCCC2)N2CCSCC2)cc1 (stereo unspecified) | ? | >57 | -0.6% | 3.16µM*
N#Cc1nc(-c2ccccc2F)oc1NCCc1ccccn1 | 0.8% | >57 | -37.8% | 11.6%
CCOCC(=O)Nc1cc(C(=O)OC)ccc1C(=O)OC | 5.7% | >57 | 2.8% | 19.6%
CCOC(=O)C(NC(=O)c1ccc(OC)cc1)(Nc1cc(C)on1)C(F)(F)F (stereo unspecified) | 6.5% | >57 | -0.8% | 13.6%
COc1cc(/C=c2\sc3nc(-c4ccncc4)nn3c2=O)ccc1OC(C)=O | 3.6% | . | 3.16µM* | -1.2%
Cc1ccc(OCC(=O)Nc2ccc(-c3nc4ncccc4o3)cc2)c(C)c1 | 15.8µM* | >57 | 2.5% | 28.6%
CCC(=O)Nc1cccc(NC(=O)c2cc3ccccc3o2)c1 | 13.9% | . | 3.98µM* | 8.0%
O=C(O)c1ccc(CS(=O)c2cccc(C(F)(F)F)c2)o1 (stereo unspecified) | -12.0% | >57 | 2.4% | 12.5%
CCCC(OC(=O)CN1C(=O)COc2ccccc21)C(=O)NC1CCCC1 (stereo unspecified) | ? | >57 | -3.5% | 0.794µM*
O=C(Oc1ccccc1)N1CCC2(CCCN(c3cccc(-c4ccccc4)c3)C2)CC1 | ? | . | 0.7%[11.4 µM] | ?
O=C(Oc1ccccc1)c1ccc(COC(=O)c2cnccn2)cc1 | . | >57 | -10.5% | -3.1%
COc1ccc(Cc2nnc3n2N=C(c2cc4ccccc4o2)CS3)cc1OC | ? | >57 | 0.6% | 25.1µM*
CCC(C)(C)n1nnnc1C(c1ccc(N(C)C)cc1)N1CCN(C2CCCCC2)CC1 (stereo unspecified) | -4.2% | >57 | 1.7% | 11.8%
O=C(COc1ccccc1Cl)N1CCCC1 | -9.0% | >57 | 0.4% | -6.3%
Cc1cc(-c2nnc3n2N=C(c2ccc(-c4ccccc4)cc2)CS3)n[nH]1 | ? | . | -8.3% | 31.6µM*
Cn1c(=O)c(-c2ccccc2)nc2cncnc21 | ? | . | 1.5%[11.4 µM] | 3.98µM*
CCOC(=O)c1c(C)nc2sccn12 | 2.5% | >11.4 | -0.1% | 4.6%
COc1ccc(-c2cc3nc4n(c(=O)c3s2)CCC4)cc1 | 2.8% | 3.85* | 2.51µM* | -0.4%
SMILES | TSHR ag | PK Bst | Luciferase inh | HEK293 cAMP ctrl
C[C@@H]1C=C[C@](Cc2ccccc2)(C(=O)NCCc2c[nH]c3ccccc23)N1C(=O)c1ccccc1 | ? | . | . | 2.51µM*
CCOc1ccc(Nc2cc(C)nc(-n3nc(C)cc3C)n2)cc1 | ? | 6.27* | 0.7% | ?
CCOC(=O)c1oc2ccccc2c1CSc1nnnn1-c1ccccc1 | ? | >57 | 0.0% | 15.8µM*
COC(=O)c1cc(Cl)c(NS(=O)(=O)c2ccccc2)cc1OC | 0.8%[11.4 µM] | >57 | -2.5% | -15.3%
Cc1cc(-n2c(C)cc(C(=O)CSc3nnnn3-c3ccccc3)c2C)no1 | 20µM* | >57 | 1.2% | 23.6%
Cc1nc2cnc(Oc3cccc(Cl)c3)nc2n(Cc2ccc(F)cc2)c1=O | ? | . | -0.1%[11.4 µM] | 3.98µM*
COC(=O)NC(c1ccco1)[C@]1(C(C)=O)CCCC1=O (stereo partly specified) | 5.2%[11.4 µM] | . | . | -1.5%[11.4 µM]
CCOC(=O)c1ccc2nc(NC(=O)C(C)C)sc2c1 | 4.3% | . | 2.2% | 34.3%
O=c1c2c([nH]c3ccccc13)C(=C1CCCC1)CC2 | -7.9% | . | . | -4.8%
Cn1c(SCc2ccc(C#N)cc2Cl)nc2ccccc21 | ? | . | 15.8µM* | ?
Cc1ccc(O)c(NC(=O)c2cccc(NC(=O)c3ccco3)c2)c1 | -2.9% | >57 | -17.4% | -7.3%
COc1cccc(-c2cc(=O)c3ccccc3o2)c1N | ? | . | 12.6µM* | ?
CCOC(=O)c1ccc(NC(=O)N2CCN(CCc3ccccc3)CC2)cc1 | 1.1% | . | 25.1µM* | -6.5%
Cc1cc(C)n(-c2ccc(C(=O)Nc3ccc(S(=O)(=O)NCc4ccco4)cc3)cc2)n1 | 20.6% | >57 | 0.1% | 23.3%
COC(=O)[C@@]1(Cc2ccc(F)cc2)[C@H]2c3cc(C(=O)N(C)C)n(CCc4ccc(O)c(O)c4)c3C[C@H]2CN1C(=O)c1ccccc1 | 6.4% | . | . | 16.7%
O=C(O)CCC(=O)c1cccc2ccccc12 | 2.4% | >57 | 2.2% | 28.8%
CCn1c(SCC(=O)c2cc(C)n(CC3CCCO3)c2C)nc2ccccc21 (stereo unspecified) | 13.9% | . | -8.9% | 12.5%
CCn1c(SCC(=O)Nc2ccc(N3CCOCC3)c(Cl)c2)nnc1-c1ccc(N)cc1 | 4.6% | . | 12.6µM* | -9.5%
COC(=O)c1ccc(Cn2nnc3ccccc3c2=O)o1 | 11.2% | i | -30.5% | 2.6%
O=C(C1=C(O)C(=O)N(Cc2ccco2)C1c1cccnc1)c1cc2ccccc2o1 (stereo unspecified) | 6.2% | >57 | -6.3% | 9.9%
COC(=O)c1c(NC(=O)CCCC(=O)O)sc(C)c1C | 8.2% | . | 1.1% | 11.4%
NC([N-]/N=C/c1ccccn1)=[S]=[Fe].O=S(=O)(O)O | 2.8%[11.4 µM] | . | 0.5%[11.4 µM] | -4.1%[11.4 µM]
C=C(C)CSc1nnc(-c2cccc(S(=O)(=O)N(C)C)c2)n1-c1cc(OC)ccc1OC | ? | >57 | -9.3% | 12.6µM*
CCOCCn1c(SC)nc2c1c(=O)[nH]c(=O)n2C | . | >25.6 | 3.9%[25.5 µM] | .
CC(C)c1ccc(NC(=O)C(c2ccccc2)N2CCOCC2)cc1 (stereo unspecified) | . | . | -5.0% | 19.7%
SMILES | TSHR ag | PK Bst | Luciferase inh | HEK293 cAMP ctrl
CC1Cc2ccccc2N1S(=O)(=O)c1cccc(C(=O)OCC(=O)NC2CCS(=O)(=O)C2)c1 (stereo unspecified) | 17.1% | i | 1.5% | 1.7%
CC(=O)N1[C@H](C)C=C[C@]1(Cc1ccccc1)C(=O)NCc1cc(F)cc(C(F)(F)F)c1 | 17.8% | . | . | 22.6%
COc1ccc(-c2cc(O)cc(O)c2)cc1 | -26.9% | ? | 15.8µM* | -1.1%
O=c1c2c(nc3cc(-c4ccc(F)cc4)[nH]n13)CCCC2 | -4.4% | 5.32* | 7.94µM* | 6.9%
c1ccc(-c2ccc(N3CC[C@@]4(CCCNC4)C3)cc2)cc1 | -2.2% | . | -23.0%[11.4 µM] | -6.1%
O=C(Nc1ccc2nc(-c3ccco3)[nH]c2c1)c1cccs1 | 12.4% | 10.1* | 12.6µM* | 6.6%
Cn1c(Cn2c(=O)sc3ccccc32)nnc1SCC(=O)Nc1ccc(Cl)cc1 | -0.1% | . | 1.7% | 15.1%
CCOC(=O)c1cc2c(=O)n3cccc(C)c3nc2n(Cc2ccco2)c1=NC(=O)c1cccnc1 | -0.4% | >57 | 0.5% | -6.4%
